Results on six molecules are retold here after PubChem BioAssay (Tox21).

The structures appear in SMILES notation. Values without a mark were called inactive. Records with an inconclusive call do not appear. Calls of active or inactive are those of the source. Unless noted, calls follow the shape of the full dose curve.

Test [1] is described as follows: Nuclear factor erythroid 2-related factor 2/antioxidant responsive element (Nrf2/ARE) small molecule agonists: qHTS cell viability counter screen in human keratinocytes (AID 1919968; active = well fitted curve in the direction sought with a large enough effect in the repeat runs; an effect the other way counts as inactive or inconclusive; also: nearly all actives have a fitted effect of over 55% in size). The procedure, abridged: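 Cytotoxicity was multiplexed with the Nrf2/ARE luciferase assay in the same wells. Stably transfected HaCaT keratinocytes were treated with test compounds for 23 h at 37 C. Cell viability was then measured by CellTiter-Fluor fluorescence.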

Test [2] is described as follows: Nuclear factor erythroid 2-related factor 2/antioxidant responsive element (Nrf2/ARE) small molecule agonists: luciferase reporter gene qHTS assay in human keratinocytes (AID 1919969; also: nearly all actives have a fitted effect of over 35% in size). (A reporter such as luciferase makes a cellular process visible.)
Test [3] deals with Gonadotropin-releasing hormone receptor (Homo sapiens) (UniProt P30968). Briefly: Human gonadotropin-releasing hormone receptor (GnRHR) small molecule agonists, calcium flux assay in GnRHR-HEK293 cells (AID 1920063). Also: nearly all actives have a fitted effect of over 35% in size. An outline of the steps:
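Agonist activity was measured as intracellular calcium flux in HEK293 cells engineered to stably express human GnRHR. After dye loading for 1 hour at 37 C, compounds in DMSO were added and fluorescence was followed for 3 minutes.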
In general terms: Calcium flux is commonly read through the fluorescence of an indicator in the cells.

Test [4] concerns the target KiSS-1 receptor (Homo sapiens) (UniProt Q969F8). Briefly: Human kisspeptin (KISS1R) small molecule agonists, calcium flux assay in KISS1R-HEK293 cells (AID 1920064; active = well fitted curve in the direction sought with a large enough effect in the repeat runs; an effect the other way counts as inactive or inconclusive). The procedure, abridged: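 Agonist activity is monitored as intracellular calcium rise in engineered HEK293 cells carrying human KISS1R. Cells are dye-loaded for 1 h at 37 C before compound addition, and fluorescence is recorded for 3 min.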

A short description of test [5]: G protein-coupled receptor (GPCR) small molecule agonists, calcium flux assay: HEK293 wild type cell line counter screen (AID 1920065). An outline of the steps: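 Seed cells, incubate 18 h (37 C, 5% CO2); add calcium dye, 1 h at 37 C; pin-transfer compounds, ATP control or DMSO; read fluorescence 480/540 nm each second for 3 min.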
The nature of test [6]: p53 small molecule agonists, cell-based qHTS assay with human liver microsomes (AID 1963577).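 Also: p53 response element beta-lactamase reporter cells with liver microsomes plus NADPH.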 An outline of the steps: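 Reporter activation was measured by LiveBLAzer fluorescence intensity in p53RE-bla cells, which had been exposed to compounds for 16 h at 37 C alongside 0.5 mg/mL human liver microsomes and 0.5 mg/mL NADPH (final concentrations).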
Test [7] is described as follows: p53 small molecule agonists, cell-based qHTS assay with rat liver microsomes (AID 1963578). The procedure, abridged: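 Compound in DMSO added to p53RE-bla cells 5 h post-plating; rat microsomes/NADPH 0.5 mg/mL final; 16 h, 37 C; LiveBLAzer 2 h RT.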
A general note: qHTS replaces the single test concentration by a dilution series.

Test [8] in a line: p53 small molecule agonists, cell-based qHTS assay with human liver microsomes: qHTS cell viability counter screen (AID 1963579). Also: nearly all actives have a fitted effect of over 45% in size. An outline of the steps: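 HLM-supplemented (0.5 mg/mL final) and NADPH-supplemented (0.5 mg/mL final) p53RE-bla cultures, 4,000 cells per well, were dosed with compounds in DMSO for 16 h at 37 C; luminescent ATP detection (CellTiter-Glo, 30 min, room temperature) quantified surviving cells.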

Test [9] is described as follows: p53 small molecule agonists, cell-based qHTS assay with rat liver microsomes: qHTS cell viability counter screen (AID 1963580). Also: nearly all actives have a fitted effect of over 45% in size. An outline of the steps:
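Counter screen for cytotoxicity under metabolic activation: rat liver microsomes and NADPH, 0.5 mg/mL final each, added with compounds to p53RE-bla HCT-116 cells; 16 h at 37 C, then ATP luminescence read.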

Test [10] in a line: p53 small molecule agonists, cell-based qHTS assay: qHTS cell viability counter screen (AID 1963581). Also: nearly all actives have a fitted effect of over 45% in size. Also: potency is read from the fitted curve at half-maximal effect. The procedure, abridged:
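Viability was counter-screened in parallel with the p53 agonist reporter by measuring intracellular ATP luminescence in the same HCT-116 p53RE-bla wells after 16 h compound treatment at 37 C.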

The nature of test [11]: p53 small molecule agonists, cell-based qHTS assay (AID 1963582; active = well fitted activation curve with a large enough effect in the signal ratio in the repeat runs, not every such curve was filed as active; the % refers to the signal ratio). The procedure, abridged:
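Cells carrying a p53-responsive bla reporter are treated with test compounds for 16 h at 37 C; beta-lactamase activity is then detected with LiveBLAzer B/G FRET substrate after 2 h at room temperature.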

The target of test [12] is 5-hydroxytryptamine receptor 2A (Homo sapiens) (UniProt P28223). Briefly: 5-hydroxytryptamine receptor 2A (HTR2A) small molecule agonists, cell-based qHTS assay (AID 1963587). Also: nearly all actives have a fitted effect of over 30% in size. An outline of the steps: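 HTR2A-CHO cells, plated 18 h at 37 C/5% CO2, dye-loaded 1 h at 37 C; compounds in DMSO added by pin tool (agonist mode). Intracellular calcium flux read as kinetic fluorescence on FDSS over 2 min at 1 s intervals.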
Chain of 5-hydroxytryptamine receptor 2A (Homo sapiens) (P28223 whole entry, looked up): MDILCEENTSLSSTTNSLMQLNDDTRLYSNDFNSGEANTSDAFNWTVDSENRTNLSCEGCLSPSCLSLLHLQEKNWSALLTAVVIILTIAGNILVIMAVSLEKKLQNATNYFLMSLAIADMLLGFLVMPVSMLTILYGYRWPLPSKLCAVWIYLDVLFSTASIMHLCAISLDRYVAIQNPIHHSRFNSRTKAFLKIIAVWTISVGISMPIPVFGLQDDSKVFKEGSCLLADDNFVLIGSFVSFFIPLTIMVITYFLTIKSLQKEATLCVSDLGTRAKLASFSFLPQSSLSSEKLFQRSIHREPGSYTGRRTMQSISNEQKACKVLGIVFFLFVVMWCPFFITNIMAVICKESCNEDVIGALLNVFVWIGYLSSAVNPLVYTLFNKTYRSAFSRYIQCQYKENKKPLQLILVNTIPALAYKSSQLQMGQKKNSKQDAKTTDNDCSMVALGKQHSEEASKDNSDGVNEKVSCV

For test [13], the target named is Muscarinic acetylcholine receptor M1 (Homo sapiens) (UniProt P11229). Briefly: Cholinergic receptor muscarinic 1 (CHRM1) small molecule antagonists, cell-based qHTS assay (AID 1963588). Also: nearly all actives have a fitted effect of over 40% in size. Also: potency is read from the fitted curve at half-maximal effect. An outline of the steps:
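Compounds were tested at 15 concentrations in three independent runs. Dye-loaded CHRM1-CHO cells were exposed 5 min at room temperature before stimulation by acetylcholine added at 50nM. Intracellular calcium was read kinetically on FDSS for 3 min.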

Test [14] shares this target. Description: Cholinergic receptor muscarinic 1 (CHRM1) small molecule agonists, cell-based qHTS assay (AID 1963589). Also: nearly all actives have a fitted effect of over 35% in size. An outline of the steps: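 Cells were plated and incubated 18 h at 37 C/5% CO2, loaded with calcium dye for 1 h at 37 C, then treated with compounds in DMSO. Fluorescence was recorded kinetically at 1 sec intervals.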
Test [15] is described as follows: cAMP Responsive Elements (CRE) small molecule agonists, cell-based qHTS assay (AID 1963590). An outline of the steps: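 Cells carrying a CRE-driven beta-lactamase reporter (HEK 293T) are seeded, incubated overnight (18 h), and treated with test compounds for 3 h at 37 C; reporter activity is then detected with a FRET substrate after 2 h at room temperature.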
The nature of test [16]: cAMP Responsive Elements (CRE) small molecule antagonists, cell-based qHTS assay (AID 1963591; active = well fitted inhibition curve with a large enough effect in the signal ratio in the repeat runs, not every such curve was filed as active; the % refers to the signal ratio; also: potency is read from the fitted curve at half-maximal effect). The procedure, abridged:
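Cells (CRE-bla HEK 293T, DMEM with 10% dialyzed FBS and 25 mM HEPES) are seeded and incubated 18 h. Compounds are added with NKH477 agonist at 0.25 uM final for 3 h, then FRET substrate for 2 h.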

The target in test [17] is Beta-2 adrenergic receptor (Homo sapiens) (UniProt P07550). Briefly: Adrenergic beta2 receptor (ADRB2) small molecule antagonists, cell-based qHTS assay (AID 1963592). Also: series mostly up to about 92 µM; nearly all actives have a fitted effect of over 50% in size. The procedure, abridged:
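Assay format: CHO-ADRB2 cells, 18-20hr seeding at 37C/5% CO2, then compound plus 1nM isoproterenol agonist mix for 0.5hr RT. Homogeneous time-resolved fluorescence cAMP detection after 1hr, expressed as 665/615 nm ratio.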

Test [18] concerns the target D(2) dopamine receptor (Homo sapiens) (UniProt P14416). Description: Dopamine D2 receptor (DRD2) small molecule agonists, cell-based qHTS assay (AID 1963594). Also: nearly all actives have a fitted effect of over 35% in size. An outline of the steps:
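HEK293 cells stably expressing DRD2 were cultured 24 h at 37 C, then given Ro20-1724 (0.1 mM final) and compounds for 10 min at room temperature. NKH477 (200nM) was then added for 30 min. cAMP was read by HTRF.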

Test [19] has the same target. Briefly: Dopamine D2 receptor (DRD2) small molecule antagonists, cell-based qHTS assay (AID 1963595; active = well fitted inhibition curve with a large enough effect in the signal ratio in the repeat runs, with a control signal flat; the % refers to the signal ratio). An outline of the steps:
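Readout: HTRF cAMP, cAMP-d2 competing with cellular cAMP for anti-cAMP cryptate, read after 1 h. Cells: DRD2-HEK293. Conditions: 0.1 mM Ro20-1724, 12 nM quinpirole, 200 nM NKH477, 30 min RT.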

Test [20] addresses Beta-2 adrenergic receptor (Homo sapiens) (UniProt P07550). Description: Adrenergic beta2 receptor (ADRB2) small molecule agonists, cell-based qHTS assay (AID 1963593).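 Also: CHO cells stably overexpressing human ADRB2.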 The procedure, abridged:
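CHO cells stably over-expressing ADRB2 were plated overnight at 37C, then dosed with compounds plus a stimulation mix containing 100uM IBMX and 25uM Ro-20-1724 for 0.5hr at room temperature. cAMP was measured by HTRF competition, 1hr.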
% is scaled to controls: 0 for no effect and ±100 for the full control effect.

Chain of Muscarinic acetylcholine receptor M1 (Homo sapiens) (P11229 whole entry, looked up): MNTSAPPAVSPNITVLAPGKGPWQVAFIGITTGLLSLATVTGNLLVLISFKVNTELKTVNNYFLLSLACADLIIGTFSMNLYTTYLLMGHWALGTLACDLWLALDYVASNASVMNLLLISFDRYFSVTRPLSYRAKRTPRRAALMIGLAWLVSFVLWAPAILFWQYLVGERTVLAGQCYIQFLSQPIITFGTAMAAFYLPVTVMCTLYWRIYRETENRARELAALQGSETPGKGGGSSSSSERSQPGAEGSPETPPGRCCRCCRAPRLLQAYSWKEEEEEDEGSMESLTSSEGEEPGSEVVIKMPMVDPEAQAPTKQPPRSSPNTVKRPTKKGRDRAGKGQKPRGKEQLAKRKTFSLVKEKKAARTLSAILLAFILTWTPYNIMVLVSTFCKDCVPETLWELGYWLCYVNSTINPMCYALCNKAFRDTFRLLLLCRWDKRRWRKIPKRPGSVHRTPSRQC
Chain of Beta-2 adrenergic receptor (Homo sapiens) (P07550 whole entry, looked up): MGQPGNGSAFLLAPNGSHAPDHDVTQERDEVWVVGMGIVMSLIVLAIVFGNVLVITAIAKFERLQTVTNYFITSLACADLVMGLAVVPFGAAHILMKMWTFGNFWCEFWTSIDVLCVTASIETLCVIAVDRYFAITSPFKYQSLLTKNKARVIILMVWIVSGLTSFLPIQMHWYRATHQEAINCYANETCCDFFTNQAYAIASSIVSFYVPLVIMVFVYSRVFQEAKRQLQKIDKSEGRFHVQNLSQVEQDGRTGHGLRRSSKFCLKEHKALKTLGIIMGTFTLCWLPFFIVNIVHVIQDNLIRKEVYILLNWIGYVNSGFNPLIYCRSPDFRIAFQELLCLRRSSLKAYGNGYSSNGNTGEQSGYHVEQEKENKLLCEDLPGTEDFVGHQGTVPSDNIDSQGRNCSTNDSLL
Chain of KiSS-1 receptor (Homo sapiens) (Q969F8 whole entry, looked up): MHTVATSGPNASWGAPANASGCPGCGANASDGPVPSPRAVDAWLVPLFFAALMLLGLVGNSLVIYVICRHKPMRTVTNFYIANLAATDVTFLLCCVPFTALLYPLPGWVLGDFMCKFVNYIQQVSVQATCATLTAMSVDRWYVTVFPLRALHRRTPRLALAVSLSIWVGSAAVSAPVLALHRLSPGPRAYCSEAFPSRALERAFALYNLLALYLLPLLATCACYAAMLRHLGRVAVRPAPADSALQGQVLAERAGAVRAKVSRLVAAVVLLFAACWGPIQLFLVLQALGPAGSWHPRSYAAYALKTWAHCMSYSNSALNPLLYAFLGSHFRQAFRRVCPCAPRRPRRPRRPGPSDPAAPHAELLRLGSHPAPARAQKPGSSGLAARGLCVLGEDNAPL
Chain of D(2) dopamine receptor (Homo sapiens) (P14416 whole entry, looked up): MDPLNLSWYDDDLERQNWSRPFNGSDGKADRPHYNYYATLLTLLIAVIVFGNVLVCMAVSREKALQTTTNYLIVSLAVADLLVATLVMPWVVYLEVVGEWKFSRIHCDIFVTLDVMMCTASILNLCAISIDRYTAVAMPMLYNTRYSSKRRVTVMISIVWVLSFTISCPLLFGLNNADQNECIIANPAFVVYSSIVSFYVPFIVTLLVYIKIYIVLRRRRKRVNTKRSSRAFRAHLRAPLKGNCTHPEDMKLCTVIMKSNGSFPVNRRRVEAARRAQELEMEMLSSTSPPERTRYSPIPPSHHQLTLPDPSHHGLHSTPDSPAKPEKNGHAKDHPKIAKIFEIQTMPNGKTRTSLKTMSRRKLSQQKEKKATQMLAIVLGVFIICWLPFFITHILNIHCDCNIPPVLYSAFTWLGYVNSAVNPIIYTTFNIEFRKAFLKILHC
Chain of Gonadotropin-releasing hormone receptor (Homo sapiens) (P30968 whole entry, looked up): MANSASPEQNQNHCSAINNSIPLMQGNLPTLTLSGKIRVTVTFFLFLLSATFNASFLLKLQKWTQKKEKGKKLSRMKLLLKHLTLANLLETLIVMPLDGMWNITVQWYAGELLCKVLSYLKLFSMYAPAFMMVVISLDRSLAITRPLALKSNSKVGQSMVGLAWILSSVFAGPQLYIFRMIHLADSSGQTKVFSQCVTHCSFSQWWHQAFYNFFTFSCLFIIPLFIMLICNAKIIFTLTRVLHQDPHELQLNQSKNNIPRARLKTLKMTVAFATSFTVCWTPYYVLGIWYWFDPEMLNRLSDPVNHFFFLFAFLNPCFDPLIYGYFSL

Take `CCCCCCOC(=O)CCCCC`: the Potency result in test [1], in test [2], in [3], in test [6], in [7] and in test [8] was “inactive” throughout. In addition, the Potency entry in test [9], in test [10], in test [11], in test [12], in test [13] and in test [14] was “inactive” each time. In addition, the Potency entry in test [15], in test [16], in test [17], in test [18] and in [19] was “inactive” in each case. Further, the result in [4] and in test [5] was inactive.

With `CC(C)C(O)C(C)(C)CO` (configuration not stated), the Potency entry in test [1], in test [2], in [3], in [6], in test [7] and in test [8] was “inactive” throughout. Further, the Potency result in [9], in test [11], in test [12], in [14], in [15] and in test [17] was “inactive” in each case. For the same molecule, the Potency entry in [18] and in test [19] was “inactive” each time. Moreover, the result in test [4] and in test [5] was inactive. The Potency in [10] is 3.75 µM (active); in test [13], 0.487 µM (active); in test [16] it was 56.2 µM (active).

As to `c1ccc2c(CC3=NCCN3)cccc2c1`, the Potency result in [1], in test [2], in [3], in test [6], in test [7] and in test [8] was “inactive” throughout. Further, the Potency entry in [9], in test [10], in [11], in test [12], in [13] and in test [14] was “inactive” each time. Also, the Potency entry in [15], in [16], in test [17], in test [20], in test [18] and in test [19] was “inactive” throughout. Further, the outcome in test [4] and in [5] was inactive.

For the molecule `CCN1CCCC1CNC(=O)c1cc(S(=O)(=O)CC)c(N)cc1OC` (configuration not stated), the Potency result in [1], in [2], in test [3], in [6], in [7] and in [8] was “inactive” each time. Moreover, the Potency result in [9], in test [10], in test [11], in test [12], in test [13] and in [14] was “inactive” throughout. Also, the Potency entry in test [15], in test [17] and in [20] was “inactive” in each case. Further, the result in test [4] and in test [5] was inactive.

As for `CC(=O)N[C@@H](CCC(N)=O)C(=O)O`, the Potency result in [1], in test [2], in test [3], in test [6], in [7] and in test [8] was “inactive” in each case. Also, the Potency entry in test [9], in [10], in test [11], in [12], in test [13] and in test [14] was “inactive” each time. The Potency result in test [15], in [16], in [17] and in test [19] was “inactive” throughout. The result in test [4] and in test [5] was inactive.

For the molecule `C[C@@H](O)[C@H](N)C(=O)O`, the activity change, negative = cytotoxicity is 1.84% [at 19 µM] in test [1], 12.8% [at 13.5 µM] in test [8], -1.12% [at 13.5 µM] in test [9] and 3.28% [at 13.5 µM] in test [10]. The activity, positive = activation in [2] was 1.15% [at 19 µM]. The activity change in test [3] was -1.37% [at 11.8 µM, active compounds read high]. The activation in test [4] is -0.197% [at 15.8 µM]; in test [5], -0.289% [at 11.8 µM]; in test [6], 1.89% [at 13.5 µM]; in test [7], 3.27% [at 13.6 µM]; in [11], -0.75% [at 13.5 µM]; in test [12], 1.14% [at 15.9 µM]. The activation in test [14] was -0.0423% [at 15.8 µM]; in test [15], -0.0351% [at 19 µM]; in test [18] it was 17.6% [at 19 µM]. Besides, in test [13], the activity, negative = inhibition is -1.65% [at 12.6 µM]. The activity change, negative = inhibition in test [16] is 5.26% [at 18.9 µM]; in test [17], 2.52% [at 19 µM]; in test [19], -2.84% [at 18.9 µM].
